This is an account of results in PubChem BioAssay (NCI).

A short description of experiment [1]: NCI Yeast Anticancer Drug Screen. Data for the rad50 strain (AID 155).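 Also: 0% = growth of vehicle-only cultures of the same strain.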 The note with it: S. cerevisiae rad50 strain growth inhibition; at 50.0 µM; stronger effect = higher value. In outline: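 Relative growth inhibition (compound vs vehicle) was measured in yeast with a defined repair-gene alteration.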
Experiment [2] is described as follows: NCI Yeast Anticancer Drug Screen. Data for the mec2-1 strain (AID 157). Conditions: S. cerevisiae mec2-1 strain, at 50.0 µM, stronger effect = higher value. In a few lines:
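Cells of the genetically defined mec2-1 yeast strain are incubated with test compound. Inhibition of growth is calculated against vehicle-treated controls.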

Experiment [3] in a line: NCI Yeast Anticancer Drug Screen. Data for the sgs1 mgt1 strain (AID 161).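 Also: 0% = growth of cultures given vehicle only.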 Conditions: S. cerevisiae sgs1 mgt1 strain, at 50.0 µM, stronger effect = higher value. In outline: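 Read-out: growth inhibition vs vehicle controls. Cells: mutant yeast strain deficient in DNA damage repair.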
Experiment [4] in a line: NCI Yeast Anticancer Drug Screen. Data for the cln2 rad14 strain (AID 165).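 Also: 0% = growth equal to vehicle treated cultures.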 The note with it: S. cerevisiae cln2 rad14 strain, at 50.0 µM, stronger effect = higher value. In outline: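 The screen exposed genetically defined yeast (cln2 rad14) to test compounds and scored growth inhibition relative to vehicle-treated controls.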
Experiment [5] is described as follows: NCI Yeast Anticancer Drug Screen. Data for the bub3 strain (AID 167). The note with it: S. cerevisiae bub3 mutant strain, at 50.0 µM, stronger effect = higher value. In outline: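 Screening used yeast with an engineered genetic alteration affecting cell cycle control. Compound-exposed cultures were compared with vehicle cultures, and reduced growth was taken as inhibition.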

Experiment [6] in a line: NCI Yeast Anticancer Drug Screen. Data for the mlh1 rad18 strain (AID 175). The note with it: S. cerevisiae mlh1 rad18 strain growth inhibition; at 50.0 µM; stronger effect = higher value. In outline: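 Compound-treated yeast growth, normalised to vehicle controls. Strain bears defined DNA repair mutations.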

This is part of a sample that, as a whole, favours compounds with a hit. Of some 79,000 tested, about 15% had one in any assay. A number with no mark means an inactive call. The source made the active and inactive calls. Rule as the data show it: active = growth inhibition above about 70%; inactive = the rest.

In the case of `CCOc1cn(C2OC(CO)C(O)C2O)c(=O)[nH]c1=O` (configuration not stated), the growth inhibition in experiment [1] was -33.9%; in experiment [2] it was -28.4%; in experiment [3], -16.2%; in experiment [4], 3.55%; in experiment [5] it was -25.2%; in experiment [6], 3.5%.

With `O=C(OCC(COC(=O)c1ccccc1)OC(=O)c1ccccc1)c1ccccc1`, the growth inhibition is -7.15% in experiment [1]; 2.15% in experiment [2]; 8.8% in experiment [3]; -24.6% in experiment [4]; 38.8% in experiment [5]; 0.65% in experiment [6].

Regarding `OC(C/C=N/N=C/CC(O)(C(F)(F)Cl)C(F)(F)Cl)(C(F)(F)Cl)C(F)(F)Cl`, the growth inhibition in experiment [1] is 36%; in experiment [2], 28.3%; in experiment [3] it was 31.7%; in experiment [4] it was 35.2%; in experiment [5], 34.5%; in experiment [6], 34.1%.

As for `CCOc1ccc(NC(=O)/C=C/c2ccco2)cc1`, the growth inhibition is -12% in experiment [1]; -8.75% in experiment [2]; 13.9% in experiment [3]; 22% in experiment [4]; 5.3% in experiment [5]; 3% in experiment [6].

With `C=CN1C(=O)c2ccccc2C1=O`, the growth inhibition was -12.8% in experiment [1]; -12.4% in experiment [2]; -8.95% in experiment [3]; 6.3% in experiment [4]; -6.5% in experiment [5]; -24% in experiment [6].

For the compound `CC(O)CN1CCOCC1` (configuration not stated), the growth inhibition in experiment [1] was 9.55%; in experiment [2], 2.2%; in experiment [3], -0.1%; in experiment [4] it was 15.2%; in experiment [5], -9.85%; in experiment [6] it was 3.55%.

As for `CC(=O)OCCC1CC2c3[nH]c4ccccc4c3CCN2C1=O` (configuration not stated), the growth inhibition in experiment [1] was -3.85%; in experiment [2], -7%; in experiment [3] it was 15.9%; in experiment [4], 0.85%; in experiment [5], 10.7%; in experiment [6], -22.1%.

Consider `COc1cc([N+](=O)[O-])ccc1NC(=O)C(Br)C(Br)C(=O)O` (configuration not stated), for which the growth inhibition is -6.6% in experiment [1]; 5.15% in experiment [2]; -12.5% in experiment [3]; -28.1% in experiment [4]; -0.35% in experiment [5]; 16.4% in experiment [6].

Regarding `Cc1ccc2c(c1)C(c1ccccc1)(c1ccccc1)N(c1ccccc1)S2(=O)=O`, the growth inhibition was 51.2% in experiment [1]; 34.2% in experiment [2]; 64.7% in experiment [3]; 25.2% in experiment [4]; 20.5% in experiment [5]; 58.6% in experiment [6].

Regarding `CSCCC(O)C(=O)O` (configuration not stated), the growth inhibition in experiment [1] is 21.8%; in experiment [2] it was -7.4%; in experiment [3] it was 19.5%; in experiment [4] it was 28.2%; in experiment [5] it was -2.55%; in experiment [6], 17%.

For `O=C(Nc1ccccc1)OC1CCCC12CC2` (configuration not stated), the growth inhibition is 8.7% in experiment [1]; 4.9% in experiment [2]; -16.1% in experiment [3]; -4.8% in experiment [4]; -2.25% in experiment [5]; 23.1% in experiment [6].

On to `CCOC(=O)c1c(-c2ccccc2)n2c3c(cccc13)CC2`, for which the growth inhibition in experiment [1] was 6.85%; in experiment [2] it was -5.2%; in experiment [3], -6.05%; in experiment [4], 6.15%; in experiment [5], 6.55%; in experiment [6], 27.5%.

Consider `O=C(c1ccc(Cl)cc1)C(Br)C(C[N+](=O)[O-])c1ccccc1` (configuration not stated), for which the growth inhibition in experiment [1] was 99.3% (active); in experiment [2], 99% (active); in experiment [3], 99.5% (active); in experiment [4] it was 97.2% (active); in experiment [5] it was 99.1% (active); in experiment [6], 99.2% (active).

As to `CC(=O)/C(C=Nc1c(C)n(C)n(-c2ccccc2)c1=O)=C(/C)O`, the growth inhibition in experiment [1] was 24.6%; in experiment [2], 29%; in experiment [3], 28.1%; in experiment [4], 9.65%; in experiment [5], 24.9%; in experiment [6], 28.5%.

Take `C=C[C@@]1(C)CC2CC[C@]3(C)C(C)=CC(=O)CC3[C@]2(C)CC1O` (some centres not stated): the growth inhibition in experiment [1] is 6.9%; in experiment [2], 3.3%; in experiment [3] it was 22.7%; in experiment [4], -20.3%; in experiment [5] it was 13%; in experiment [6], 10.4%.

Turning to `CCN(CC)CCCC#CCN1CCOCC1`, the growth inhibition was -39.5% in experiment [1]; -48.5% in experiment [2]; -21.4% in experiment [3]; -16.9% in experiment [4]; -44.7% in experiment [5]; -20.1% in experiment [6].

As for `Cc1ccc(C2[C@H]3C(=O)N(c4ccc(Cc5ccc(N6C(=O)[C@@H]7ON(c8ccccc8)C(c8ccc(C)cc8)[C@@H]7C6=O)cc5)cc4)C(=O)[C@H]3ON2c2ccccc2)cc1` (some centres not stated), the growth inhibition in experiment [1] is -23.9%; in experiment [2], -17.9%; in experiment [3], -8.1%; in experiment [4] it was 26.9%; in experiment [5], -5.75%; in experiment [6] it was -10.8%.

For `CC(C)NC(=O)C1C2C=CC(CC2)C1C(=O)NC(C)C` (configuration not stated), the growth inhibition is 6.2% in experiment [1]; 20.1% in experiment [2]; 22.6% in experiment [3]; -5.7% in experiment [4]; 11.3% in experiment [5]; 10.2% in experiment [6].

Regarding `NC(=S)N=Nc1c(O)[nH]c2c(Cl)cc(Cl)cc12`, the growth inhibition is 6.7% in experiment [1]; -14.2% in experiment [2]; 28.6% in experiment [3]; 7.15% in experiment [4]; 13.8% in experiment [5]; -8.95% in experiment [6].

Take `NC(=O)c1ccccn1`: the growth inhibition was 20.7% in experiment [1]; -5.45% in experiment [2]; 15% in experiment [3]; 18.3% in experiment [4]; 0.75% in experiment [5]; 28.4% in experiment [6].

As to `CCCCCCCCn1nnnc1C(F)(F)F`, the growth inhibition in experiment [1] is -3.1%; in experiment [2], 8.45%; in experiment [3], 6.75%; in experiment [4], -15.1%; in experiment [5], 1.45%; in experiment [6], -0.45%.

With `COc1cc(NC(C)=O)c2nccnc2c1`, the growth inhibition was -16.4% in experiment [1]; -21.6% in experiment [2]; 0.1% in experiment [3]; -20.6% in experiment [4]; -0.95% in experiment [5]; -14.2% in experiment [6].

For the compound `CCN(CC)CC(c1ccccc1)C(C)(O)c1ccccc1` (configuration not stated), the growth inhibition is -2% in experiment [1]; -10.1% in experiment [2]; -8% in experiment [3]; 10.9% in experiment [4]; 27.4% in experiment [5]; -22.4% in experiment [6].

As to `COc1ccc(C(=O)/C=C/c2ccc(OCCCOc3ccc(/C=C/C(=O)c4ccc(OC)cc4)cc3)cc2)cc1`, the growth inhibition in experiment [1] is -7.3%; in experiment [2], -19.9%; in experiment [3], 3.6%; in experiment [4], -24.6%; in experiment [5], -19.9%; in experiment [6] it was -27.4%.

Turning to `Cc1ccc(CNC(=O)C2CCCCC2C(=O)O)cc1` (configuration not stated), the growth inhibition was 6.65% in experiment [1]; 21.7% in experiment [2]; 6.95% in experiment [3]; 10.4% in experiment [4]; 27.9% in experiment [5]; -16.1% in experiment [6].

For `CSc1nc(Cl)nc2c1nc(SC)n2-c1ccccc1`, the growth inhibition is -8.4% in experiment [1]; 7.95% in experiment [2]; -0.45% in experiment [3]; -8.95% in experiment [4]; 16.5% in experiment [5]; -15% in experiment [6].

For `CN(C)S(=O)(=O)C(c1ccccc1)C(O)(c1ccccc1)c1ccc(Cl)cc1` (configuration not stated), the growth inhibition in experiment [1] was 72.1% (active); in experiment [2], 45.5%; in experiment [3], 54.1%; in experiment [4], 22.9%; in experiment [5], 16.8%; in experiment [6], 57%.

As to `C[C@@]12CCC(=O)C=C1CC[C@H]1C2CC[C@]2(C)C1CC[C@H]2C(=O)COC(=O)CCC(=O)O` (some centres not stated), the growth inhibition is -1.85% in experiment [1]; -7.8% in experiment [2]; 21.1% in experiment [3]; -22.4% in experiment [4]; 2.55% in experiment [5]; -33.7% in experiment [6].

With `N#CC(=Nc1ccccc1)c1cccc(Br)c1`, the growth inhibition in experiment [1] is 34.5%; in experiment [2], 5.05%; in experiment [3], 18.9%; in experiment [4], 15.4%; in experiment [5], 21.4%; in experiment [6] it was 28.4%.

Take `N#CC1(c2ccccc2)C(c2ccccc2)CC(O)(c2ccccc2)C(C(=O)c2ccccc2)C1c1ccccc1` (configuration not stated): the growth inhibition was 19.9% in experiment [1]; 4.75% in experiment [2]; 3.5% in experiment [3]; 14.3% in experiment [4]; -1.1% in experiment [5]; -3.5% in experiment [6].

As for `COCCOC(=O)c1ccccc1Cl`, the growth inhibition in experiment [1] was 23.7%; in experiment [2] it was 15.6%; in experiment [3], 16.3%; in experiment [4], 8.8%; in experiment [5] it was 7.1%; in experiment [6] it was 22.4%.

In the case of `Oc1ccc(-c2c3ccccc3c(-c3ccc(OCCBr)cc3)c3ccccc23)cc1`, the growth inhibition was -24.2% in experiment [1]; -9.75% in experiment [2]; -9.9% in experiment [3]; 4.65% in experiment [4]; -11.3% in experiment [5]; 7.4% in experiment [6].

Take `CC(=O)Nc1ccc(OCCCc2ccccc2)c([N+](=O)[O-])c1`: the growth inhibition was -7.2% in experiment [1]; 43.6% in experiment [2]; 23.5% in experiment [3]; -20.7% in experiment [4]; 20.4% in experiment [5]; -2.65% in experiment [6].

As for `O=c1c(Br)nn(C(c2ccccc2)c2ccccc2)c(=O)n1C(c1ccccc1)c1ccccc1`, the growth inhibition was 23.1% in experiment [1]; 2.25% in experiment [2]; 10.1% in experiment [3]; 15.8% in experiment [4]; 3.6% in experiment [5]; 13.1% in experiment [6].

`Cc1onc(-c2c(Cl)cccc2Cl)c1C(=O)SC1=NC(C)N2C(SC(=O)c3c(-c4c(Cl)cccc4Cl)noc3C)=NC(C)N12` (configuration not stated): the growth inhibition in experiment [1] is 26.6%; in experiment [2], 7.4%; in experiment [3], 11.3%; in experiment [4], 11.7%; in experiment [5], 18.6%; in experiment [6], 16.6%.

Take `Cc1c([N+](=O)[O-])cc2c(c1[N+](=O)[O-])C(C(C)C)CCC2(C)C` (configuration not stated): the growth inhibition is -1.5% in experiment [1]; -25.2% in experiment [2]; 9.65% in experiment [3]; 29.2% in experiment [4]; -40.4% in experiment [5]; -5% in experiment [6].

Turning to `NC1CCC2(O)c3ccccc3C2C1` (configuration not stated), the growth inhibition in experiment [1] is -0.95%; in experiment [2] it was 0.05%; in experiment [3] it was 22.2%; in experiment [4] it was 18.9%; in experiment [5], 5.7%; in experiment [6] it was 7.35%.
